Experimental data published in PubChem BioAssay.
Calls of active or inactive are those of the source. Unless noted, no rule for the calls is given here.

Tests used:
[1] = liver-stage malaria parasite load reduction – cell-based, known kinase inhibitor set, luminescence, hepatoma host viability (AID 624392); conditions: Plasmodium liver stage in hepatoma cells, luciferase luminescence, concentration not given here; liver cell % of control: measured here: host liver cell viability; parasite % of control: stronger effect = lower value;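 also: infected cells incubated roughly two days before readout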
[2] = altered dexamethasone sensitivity, NF-kB reporter, cell-based, luciferase, IL-1B stimulus (AID 624486); conditions: IL-1B + dexamethasone, luminescence; percent of negative control (+Dex): actives lie on both sides, concentration not given here; z-score: measured here: IL-1B alone, no Dex;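 as to percent of negative control (+Dex): 100% = mean signal of vehicle control wells on the plate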
[3] = biological target: Cellular tumor antigen p53 (Homo sapiens) (UniProt P04637); assay: GFP-p53 level modulators in HPV16+ cells – imaging, known kinase inhibitor set, EGFP/DsRed ratio (AID 1053116); conditions: GFP-p53 stability, stronger effect = higher value; EGFP object count: measured here: GFP-p53 positive objects count;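 also: cells exposed to compounds for 24 h at 37 °C before reading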
Chain of Cellular tumor antigen p53 (Homo sapiens) (P04637 whole entry, looked up): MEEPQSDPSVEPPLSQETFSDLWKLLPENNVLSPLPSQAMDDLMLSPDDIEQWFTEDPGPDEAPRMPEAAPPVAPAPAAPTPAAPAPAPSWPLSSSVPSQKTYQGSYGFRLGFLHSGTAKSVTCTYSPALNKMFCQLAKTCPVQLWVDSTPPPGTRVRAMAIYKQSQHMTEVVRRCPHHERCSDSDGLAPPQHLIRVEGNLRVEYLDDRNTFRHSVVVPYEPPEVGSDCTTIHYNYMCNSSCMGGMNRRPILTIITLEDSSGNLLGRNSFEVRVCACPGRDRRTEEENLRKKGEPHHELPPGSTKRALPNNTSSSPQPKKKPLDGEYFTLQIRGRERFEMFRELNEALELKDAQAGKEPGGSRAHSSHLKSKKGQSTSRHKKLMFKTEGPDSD

[4] = inducers of IRF3 signaling, differentiated THP-1 – cell-based, PMA-stimulated THP-1, luminescence (AID 1053176); conditions: PMA-differentiated THP-1, IRF3 reporter luminescence; stronger effect = higher value
[5] = C. elegans survival during P. aeruginosa infection – whole organism (AID 651566);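 also: tested at 14 µM; sign flipped so higher z means a lower ratio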; conditions: C. elegans killed by P. aeruginosa, survival ratio
[6] = pro-inflammatory signaling induction in mouse macrophages – cell-based, murine, luminescence (AID 652131); conditions: murine macrophage pro-inflammatory reporter, stronger effect = higher value
[7] = MELAS cybrid and Rieske KO viability enhancers – cell-based, MELAS cybrids, Rieske KO mouse fibroblasts, CellTiter-Glo, primary screen (AID 1508586;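 active = mean z-score across replicates of 1.96 or higher in either the MELAS or the Rieske mutant cell line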;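 also: z relative to plate mean and SD of compound and empty wells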); conditions: low glucose
[8] = MELAS cybrid survival, CellTiter-Glo 48 h, stronger effect = higher value
[9] = Rieske KO mouse fibroblast survival, CellTiter-Glo 72 h

Structure (SMILES) | liver cell % of control [1] [%] | parasite % of control [1] | percent of negative control (+Dex) [2] | z-score [2] | EGFP object count [3] | EGFP/DsRed ratio [3] | fraction signal [4] | z-score [5] | z-score [6] | z-score [7, 8] | z-score [7, 9]
COc1cc[nH]c1C=C1C(=O)Nc2ccc([N+](=O)[O-])c(N3CCC(O)C3)c21 (stereo unspecified) | 102 | 15.7% (inactive) | 29.5% (active) | -7.83 | 3.5 | 0.0609 (inactive) | -0.018 (inactive) | – | – | – | –
Nc1c(C(=O)c2cccc(CCC3(O)CCCC3)c2)cnn1-c1ccc(F)cc1 | 112 | 81% (inactive) | 105% (inactive) | -0.24 | 2.5 | 0.0989 (inactive) | -0.0005 (inactive) | – | – | – | –
CNCC#Cc1c(F)ccc2c1C(=Cc1[nH]ccc1OC)C(=O)N2 | 149 | 6.77% (inactive) | 162% (active) | 1.97 | 39 | 0.619 (inactive) | -0.0115 (inactive) | – | – | – | –
Cn1cc(C2=C(c3cn(-c4ccccc4)c4ccccc34)C(=O)NC2=O)c2ccccc21 | 108 | 63.3% (inactive) | 99% (inactive) | 0.65 | 3 | 0.0255 (inactive) | 0.01 (inactive) | – | – | – | –
COc1ccccc1CN=C1NC(=O)C(=Cc2ccc3ncccc3c2)S1 | 98.9 | 28.1% (inactive) | 91.5% (inactive) | -0.71 | 4.5 | 0.187 (inactive) | -0.0025 (inactive) | – | – | – | –
NS(=O)(=O)c1cccc(NC2CC(c3ccc(F)cc3)NN2)c1 (stereo unspecified) | 86.1 | 117% (inactive) | 92.5% (inactive) | 0.55 | 7.5 | 0.474 (inactive) | -0.0055 (inactive) | 0.39 (inactive) | 4.5 (inactive) | 1.38 (inactive) | -0.322
CC(=O)Nc1ccc2c(c1)c(C1=C(c3cn(C)c4ccccc34)C(=O)NC1=O)cn2C | 87.4 | 47.8% (inactive) | 97.5% (inactive) | -1.79 | 35.5 | 0.557 (inactive) | -0.0135 (inactive) | – | – | – | –
COc1cccc(C2=C(c3cn(C)c4cccc(OC)c34)C(=O)NC2=O)c1 | 91.4 | 121% (inactive) | 99% (inactive) | 0.35 | 9 | 0.102 (inactive) | 0.0015 (inactive) | – | – | – | –
Cn1cc(C2=C(c3cn(CCCCO)c4ccccc34)C(=O)NC2=O)c2ccccc21 | 84 | 14.3% (inactive) | 108% (inactive) | -1.57 | 32.5 | 0.668 (inactive) | -0.005 (inactive) | – | – | – | –
Nc1c(C(=O)c2cccc(CCCN3CCOCC3)c2)cnn1-c1ccc(F)cc1 | 97.8 | 48.1% (inactive) | 109% (inactive) | 1.09 | 6 | 0.339 (inactive) | -0.005 (inactive) | – | – | – | –
CCCCCNC(=O)C1CCCN2C(=O)CCC(NC(=O)C(Cc3ccc(OP(=O)(O)O)cc3)NC(C)=O)C(=O)N12 (stereo unspecified) | 106 | 50.1% (inactive) | 99% (inactive) | 0.695 | 3.5 | 0.227 (inactive) | -0.007 (inactive) | – | – | – | –
O=C1NC(=NCCc2ccccn2)SC1=Cc1ccc2ncccc2c1 | 170 | 32.1% (inactive) | 92.5% (inactive) | 0.025 | 5.5 | 0.134 (inactive) | 0.0055 (inactive) | – | – | – | –
N#Cc1c(C(=O)c2ccccc2)cnn1-c1ccccc1 | 104 | 56.2% (inactive) | 106% (inactive) | 1.11 | 7 | 0.125 (inactive) | -0.007 (inactive) | – | – | – | –
Cc1ccc(C(=O)NC2CCC2)cc1-c1ccc(C(=O)NCC2CC2)cc1 | 104 | 116% (inactive) | 98.5% (inactive) | 1.36 | 2 | 0.0763 (inactive) | -0.002 (inactive) | 0.425 (inactive) | -0.285 (inactive) | -0.173 (inactive) | -0.404
COc1cc(N2CCN(C(C)C)CC2)ccc1Nc1nc(Nc2cccc3ncccc23)c2cc[nH]c2n1 | 96.4 | 180% (inactive) | 92.5% (inactive) | -0.235 | 1 | 0.00687 (inactive) | -0.0005 (inactive) | 0.32 (inactive) | -0.489 (inactive) | -1.02 (inactive) | -0.0497
Cn1cc(C2=C(Nc3ccccc3)C(=O)NC2=O)c2ccccc21 | 106 | 67.5% (inactive) | 106% (inactive) | 0.495 | 7 | 0.118 (inactive) | -0.007 (inactive) | – | – | – | –
Cn1cc(C2=C(c3c4n(c5ccccc35)CC(CN)C4)C(=O)NC2=O)c2ccccc21 (stereo unspecified) | 97.6 | 48.9% (inactive) | 100% (inactive) | -0.23 | 6.5 | 0.00726 (inactive) | -0.005 (inactive) | – | – | – | –
Cn1c(=O)c(Oc2ccc(F)cc2F)cc2cnc(NC(CO)CO)nc21 | 113 | 64.2% (inactive) | 108% (inactive) | 0.05 | 2.5 | 0.0637 (inactive) | 0.0035 (inactive) | – | – | – | –
O=c1c(Oc2ccc(F)cc2F)cc2cnc(NC3CCOCC3)nc2n1CCCO | 122 | 71.8% (inactive) | 92% (inactive) | -0.815 | 2.5 | 0.0231 (inactive) | 0.0075 (inactive) | – | – | – | –

Structure (SMILES) | liver cell % of control [1] [%] | parasite % of control [1] | percent of negative control (+Dex) [2] | z-score [2] | EGFP object count [3] | EGFP/DsRed ratio [3] | fraction signal [4] | z-score [5] | z-score [6] | z-score [7, 8] | z-score [7, 9]
CC(=O)NC(Cc1ccc(OP(=O)(O)O)cc1)C(=O)NC1CCC(=O)N2CCCC(C(=O)NCc3ccc(O)cc3)N2C1=O (stereo unspecified) | 107 | 44.4% (inactive) | 94.5% (inactive) | 0.215 | 6 | 0.202 (inactive) | -0.007 (inactive) | – | – | – | –
CNc1ncc2cc(Oc3ccc(F)cc3F)c(=O)n(C)c2n1 | 109 | 65.3% (inactive) | 94.5% (inactive) | 1.49 | 2.5 | 0.0112 (inactive) | -0.001 (inactive) | – | – | – | –
Nc1[nH]nc2nc(-c3cccs3)cc(C(F)(F)F)c12 | 104 | 41.7% (inactive) | 73% (active) | -2.23 | 4 | 0.138 (inactive) | -0.0165 (inactive) | – | – | – | –
Cn1cc(C2=C(c3cccc(N)c3)C(=O)NC2=O)c2ccccc21 | 102 | 14.9% (inactive) | 124% (active) | -1.23 | 23.5 | 0.303 (inactive) | -0.005 (inactive) | – | – | – | –
COc1ccc2c(c1)C(c1ccccc1Cl)=Nc1c(n[nH]c1C)N2 | 81.2 | 28.8% (inactive) | 92% (inactive) | -0.45 | 3 | 0.0722 (inactive) | 0.0035 (inactive) | – | – | – | –
Cn1cc(C2=C(c3cn(CCCCCSC(=N)N)c4ccccc34)C(=O)NC2=O)c2ccccc21 | 88.1 | 29.3% (inactive) | 99.5% (inactive) | 1.02 | 24.5 | 0.037 (inactive) | -0.007 (inactive) | – | – | – | –
Cn1cc(C2=C(c3ccc4ccccc4c3)C(=O)NC2=O)c2ccccc21 | 105 | 53.6% (inactive) | 94% (inactive) | -0.025 | 3 | 0.0576 (inactive) | -0.001 (inactive) | – | – | – | –
CC(=O)N1CCC(Nc2ncc3cc(Oc4ccc(F)cc4F)c(=O)n(C)c3n2)CC1 | 113 | 81.4% (inactive) | 102% (inactive) | 0.13 | 2 | 0.0142 (inactive) | -0.005 (inactive) | – | – | – | –
COc1cccc(C2=C(c3c(C)n(C)c4ccccc34)C(=O)NC2=O)c1 | 97.6 | 66.1% (inactive) | 91% (inactive) | -0.5 | 6 | 0.121 (inactive) | -0.0005 (inactive) | – | – | – | –
Cn1cc(C2=C(c3cccc4ccccc34)C(=O)NC2=O)c2ccccc21 | 108 | 33.9% (inactive) | 95.5% (inactive) | -1.1 | 14 | 0.386 (inactive) | -0.007 (inactive) | – | – | – | –
COc1cc(N2CCN(C(C)C)CC2)ccc1Nc1nc(Nc2ccc(F)cc2C(=O)NC[C@@H](O)CO)c2cc[nH]c2n1 | 85 | 330% (inactive) | 103% (inactive) | 0 | 3.5 | 0.273 (inactive) | 0 (inactive) | -0.875 (inactive) | -0.151 (inactive) | -0.811 (inactive) | 0.239
CNC(C#Cc1c(F)ccc2c1C(=Cc1[nH]ccc1OC)C(=O)N2)CO (stereo unspecified) | 129 | 62.7% (inactive) | 144% (active) | 1.07 | 51.5 | 0.055 (inactive) | 0.001 (inactive) | – | – | – | –
COc1ccc(O)c(C(=O)c2ccc(C(=O)O[C@H]3CCCNC[C@@H]3NC(=O)c3ccncc3)cc2)c1F | 113 | 109% (inactive) | 62% (active) | -1.53 | 15.5 | 0.253 (inactive) | 0.001 (inactive) | – | – | – | –
COC(=O)c1sc(-n2cnc3cc(OC)c(OC)cc32)cc1OCc1ccccc1C(F)(F)F | 103 | 126% (inactive) | 86% (inactive) | 0.12 | 4.5 | 0.108 (inactive) | -0.003 (inactive) | 0.885 (inactive) | 0.445 (inactive) | -0.644 (inactive) | 0.293
Cn1cc(C2=C(c3cccc(Br)c3)C(=O)NC2=O)c2ccccc21 | 153 | 39.5% (inactive) | 110% (inactive) | -0.515 | 3.5 | 0.13 (inactive) | 0.0055 (inactive) | – | – | – | –
N#Cc1ccc(C(=O)c2cnn(-c3ccc(F)cc3)c2N)cc1 | 103 | 59.8% (inactive) | 131% (active) | 1.97 | 13 | 0.456 (inactive) | 0.0095 (inactive) | – | – | – | –
Nc1c(C(=O)c2cccc(-c3ccncc3)c2)cnn1-c1ccc(F)cc1F | 92.7 | 53.9% (inactive) | 102% (inactive) | 0.04 | 5 | 0.0527 (inactive) | -0.009 (inactive) | – | – | – | –
CC(C)c1[nH]nc2c1N=C(c1ccccc1Cl)c1cc([N+](=O)[O-])ccc1N2 | 105 | 61.2% (inactive) | 108% (inactive) | 0.05 | 50.5 | 1.11 (active) | -0.0115 (inactive) | – | – | – | –
Cn1c(=O)c(Cc2ccc(F)cc2F)cc2cnc(NC3CCOCC3)nc21 | 103 | 54.9% (inactive) | 98.5% (inactive) | 0.48 | 3 | 0.139 (inactive) | -0.0055 (inactive) | – | – | – | –
